Potency and outcome data for 40 compounds are collected here from PubChem BioAssay (NCATS).

For assay [1], the target named is Cytochrome P450 2D6 (Homo sapiens) (UniProt P10635). Put plainly: Cytochrome P450 family 2 subfamily D member 6 (CYP2D6) small molecule antagonists: luciferase biochemical (cell-free) qHTS assay (AID 1645840). Further: nearly all actives have a fitted effect of over 55% in size. Further: potency means the concentration at half of the fitted maximal effect. The essentials:
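P450-Glo luminescent screen: recombinant CYP2D6 enzyme–proluciferin substrate mix preincubated with compound 10 min at room temperature, then NADPH regeneration added for 1 h at room temperature. Detection reagent added for 20 min; luciferin light read as relative luminescence units.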

Assay [2] addresses Cytochrome P450 2C9 (Homo sapiens) (UniProt P11712). The assay is described as follows: Cytochrome P450 family 2 subfamily C member 9 (CYP2C9) small molecule antagonists: luciferase biochemical (cell-free) qHTS assay (AID 1645842). Further: nearly all actives have a fitted effect of over 55% in size. Further: potency means the concentration at half of the fitted maximal effect. The gist of the method: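 Luminescence, after 20 min with luciferin detection reagent, reflected CYP2C9 turnover during a 1 h NADPH-driven reaction at 37C. Enzyme-substrate mix contained 0.4% bovine serum albumin and was preincubated with compound 10 min at room temperature.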

The target in another assay is Papain (Carica papaya) (UniProt P00784). The assay is described as follows: Primary qHTS assay for inhibitors of the protease papain (AID 1645873; active means well fitted curve in the direction sought with a large enough effect; an effect the other way counts as inactive or inconclusive;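 further: papain turnover of Z-FR-AMC read as the AMC fluorescence gain over 10 min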; further: potency means the concentration at half of the fitted maximal effect).
Sequence of Papain (Carica papaya) (P00784 whole entry, looked up, the tested form may be a part): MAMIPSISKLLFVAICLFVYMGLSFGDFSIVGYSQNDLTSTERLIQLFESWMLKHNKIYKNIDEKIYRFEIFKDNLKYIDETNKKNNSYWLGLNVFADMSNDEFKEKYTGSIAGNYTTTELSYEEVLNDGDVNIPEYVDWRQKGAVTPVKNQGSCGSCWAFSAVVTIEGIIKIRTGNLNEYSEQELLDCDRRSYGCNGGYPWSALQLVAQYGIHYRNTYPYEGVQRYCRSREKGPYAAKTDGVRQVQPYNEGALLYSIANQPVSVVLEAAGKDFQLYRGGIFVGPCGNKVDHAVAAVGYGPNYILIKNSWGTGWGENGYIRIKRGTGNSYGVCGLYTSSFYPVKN
Assay [3] is described as follows: Primary qHTS for inhibitors of nuclear receptor binding SET domain protein 2 (NSD2) in an isogenic RCH-ACV NSD2 p.E1099K mutant (9B) (AID 1645876; active means well fitted curve in the direction sought with a large enough effect; an effect the other way counts as inactive or inconclusive; further: nearly all actives have a fitted effect of over 70% in size; further: potency means the concentration at half of the fitted maximal effect).
Assay [4] is described as follows: Primary qHTS for inhibitors of nuclear receptor binding SET domain protein 2 (NSD2) in an RCH-ACV wild type WT cells (2C) (AID 1645877; active means well fitted curve in the direction sought with a large enough effect; an effect the other way counts as inactive or inconclusive; further: nearly all actives have a fitted effect of over 70% in size; further: potency means the concentration at half of the fitted maximal effect).
Assay [5] deals with Cytochrome P450 3A4 (Homo sapiens) (UniProt P08684). The assay is described as follows: Cytochrome P450 family 3 subfamily A member 4 (CYP3A4) small molecule antagonists: luciferase qHTS assay (AID 1645841). Further: nearly all actives have a fitted effect of over 45% in size. The gist of the method: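 P450-Glo CYP3A4 enzyme with proluciferin substrate was preincubated with DMSO-dissolved compounds for 10 min at room temperature. NADPH regeneration solution started a 1 h reaction. Detection reagent stopped it, and luminescence was read after 20 min.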
Sequence of Cytochrome P450 3A4 (Homo sapiens) (P08684 whole entry, looked up): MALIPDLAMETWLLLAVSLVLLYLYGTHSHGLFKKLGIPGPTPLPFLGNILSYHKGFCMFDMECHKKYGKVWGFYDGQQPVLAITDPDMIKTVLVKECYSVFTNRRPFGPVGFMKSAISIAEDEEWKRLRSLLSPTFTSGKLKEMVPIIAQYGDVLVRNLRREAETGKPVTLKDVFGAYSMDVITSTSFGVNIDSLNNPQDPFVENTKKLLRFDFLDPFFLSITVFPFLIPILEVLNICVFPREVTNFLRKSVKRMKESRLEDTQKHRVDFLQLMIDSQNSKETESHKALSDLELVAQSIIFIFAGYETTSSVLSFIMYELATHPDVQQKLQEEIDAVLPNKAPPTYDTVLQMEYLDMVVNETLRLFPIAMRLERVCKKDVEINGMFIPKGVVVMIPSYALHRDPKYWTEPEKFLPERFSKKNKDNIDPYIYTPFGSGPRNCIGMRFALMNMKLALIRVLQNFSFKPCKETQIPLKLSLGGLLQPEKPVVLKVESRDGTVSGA

The target in assay [6] is Rap guanine nucleotide exchange factor 3 (Homo sapiens) (UniProt O95398). Put plainly: Confirmatory qHTS for antagonist of cAMP-regulated guanine nucleotide exchange factor 3 (EPAC1) (AID 1645880; active means well fitted curve in the direction sought with a large enough effect; an effect the other way counts as inactive or inconclusive; further: nearly all actives have a fitted effect of over 55% in size). The essentials:
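Nucleotide exchange uses 100 nM EPAC1, 250 nM RAP1B-BODIPY-GDP and 50 uM GDP, with compounds in a concentration-titration series. After 5 min at room temperature, fluorescence (480 nm ex/540 nm em) is read every 5 min for 30 min. Data are normalized to control ATA and DMSO.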

Assay [7] shares this target. Put plainly: Confirmatory qHTS for agonist of cAMP-regulated guanine nucleotide exchange factor 3 (EPAC1) (AID 1645881; active means well fitted curve in the direction sought with a large enough effect; an effect the other way counts as inactive or inconclusive;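 further: EPAC1 catalysed release of BODIPY-GDP from Rap1B seen as fluorescence loss; nearly all actives have a fitted effect of over 75% in size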).
Assay [8] deals with Rap guanine nucleotide exchange factor 4 (Homo sapiens) (UniProt Q8WZA2). Put plainly: Confirmatory qHTS for agonist of cAMP-regulated guanine nucleotide exchange factor 4 (EPAC2) (AID 1645884; active means well fitted curve in the direction sought with a large enough effect; an effect the other way counts as inactive or inconclusive;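 further: nucleotide exchange releases bodipy-GDP from Rap1 and this lowers its fluorescence; nearly all actives have a fitted effect of over 65% in size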).
Sequence of Rap guanine nucleotide exchange factor 4 (Homo sapiens) (Q8WZA2 whole entry, looked up): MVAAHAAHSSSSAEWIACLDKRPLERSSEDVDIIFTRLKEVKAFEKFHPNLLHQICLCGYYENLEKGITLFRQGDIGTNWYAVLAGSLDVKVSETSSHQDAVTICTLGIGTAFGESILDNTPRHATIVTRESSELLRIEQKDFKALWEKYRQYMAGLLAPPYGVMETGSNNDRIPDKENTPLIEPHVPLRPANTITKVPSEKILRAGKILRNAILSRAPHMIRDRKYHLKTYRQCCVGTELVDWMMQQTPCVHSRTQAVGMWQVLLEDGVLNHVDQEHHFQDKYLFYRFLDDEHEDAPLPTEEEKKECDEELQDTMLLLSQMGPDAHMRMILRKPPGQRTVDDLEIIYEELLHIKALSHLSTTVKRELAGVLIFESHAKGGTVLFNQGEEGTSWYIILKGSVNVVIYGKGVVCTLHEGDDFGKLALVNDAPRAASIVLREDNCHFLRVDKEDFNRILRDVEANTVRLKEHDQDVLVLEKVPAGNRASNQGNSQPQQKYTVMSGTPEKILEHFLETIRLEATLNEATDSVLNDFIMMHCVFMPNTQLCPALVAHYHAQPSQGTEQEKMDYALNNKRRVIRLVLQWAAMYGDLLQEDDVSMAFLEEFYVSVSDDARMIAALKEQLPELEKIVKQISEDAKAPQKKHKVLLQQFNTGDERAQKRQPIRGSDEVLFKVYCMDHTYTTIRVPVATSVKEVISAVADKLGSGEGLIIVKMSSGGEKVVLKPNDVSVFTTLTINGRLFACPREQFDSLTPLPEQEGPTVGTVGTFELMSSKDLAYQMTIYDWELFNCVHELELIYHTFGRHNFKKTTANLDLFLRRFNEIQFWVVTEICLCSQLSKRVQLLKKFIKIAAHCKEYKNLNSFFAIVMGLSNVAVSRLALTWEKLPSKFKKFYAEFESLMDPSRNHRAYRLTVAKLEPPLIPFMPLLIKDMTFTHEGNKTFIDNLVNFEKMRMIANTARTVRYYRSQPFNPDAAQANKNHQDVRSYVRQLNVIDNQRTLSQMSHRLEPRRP
For assay [9], the target named is N-terminal Xaa-Pro-Lys N-methyltransferase 1 (Homo sapiens) (UniProt Q9BV86). Put plainly: Confirmatory qHTS for Inhibitors of N-terminal methyltransferase 1 (NTMT1): MTaseGlo Assay (AID 1645874; active means well fitted curve in the direction sought with a large enough effect; an effect the other way counts as inactive or inconclusive; further: potency means the concentration at half of the fitted maximal effect; nearly all actives have a fitted effect of over 65% in size). The following applies: NTMT1 enzyme, MTase-Glo SAH luminescence. The essentials:
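Preincubation of NTMT1 (125 nM) plus SAM (100 uM) with test compounds lasted 15 min; methylation of 1 uM SPKRIA then proceeded 30 min in the dark at room temperature. Luciferase signal reported SAH produced.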

Records with an inconclusive call do not appear. The source made the active and inactive calls. Unless noted, the call rests on the fitted dose curve; in most records, active means well fitted curve in the direction sought with a large enough effect in the repeat runs; inconclusive means weak or mixed curves; inactive means no such curve, though single readings can be large; an effect the other way counts as inactive or inconclusive.

Sequence of Rap guanine nucleotide exchange factor 3 (Homo sapiens) (O95398 whole entry, looked up): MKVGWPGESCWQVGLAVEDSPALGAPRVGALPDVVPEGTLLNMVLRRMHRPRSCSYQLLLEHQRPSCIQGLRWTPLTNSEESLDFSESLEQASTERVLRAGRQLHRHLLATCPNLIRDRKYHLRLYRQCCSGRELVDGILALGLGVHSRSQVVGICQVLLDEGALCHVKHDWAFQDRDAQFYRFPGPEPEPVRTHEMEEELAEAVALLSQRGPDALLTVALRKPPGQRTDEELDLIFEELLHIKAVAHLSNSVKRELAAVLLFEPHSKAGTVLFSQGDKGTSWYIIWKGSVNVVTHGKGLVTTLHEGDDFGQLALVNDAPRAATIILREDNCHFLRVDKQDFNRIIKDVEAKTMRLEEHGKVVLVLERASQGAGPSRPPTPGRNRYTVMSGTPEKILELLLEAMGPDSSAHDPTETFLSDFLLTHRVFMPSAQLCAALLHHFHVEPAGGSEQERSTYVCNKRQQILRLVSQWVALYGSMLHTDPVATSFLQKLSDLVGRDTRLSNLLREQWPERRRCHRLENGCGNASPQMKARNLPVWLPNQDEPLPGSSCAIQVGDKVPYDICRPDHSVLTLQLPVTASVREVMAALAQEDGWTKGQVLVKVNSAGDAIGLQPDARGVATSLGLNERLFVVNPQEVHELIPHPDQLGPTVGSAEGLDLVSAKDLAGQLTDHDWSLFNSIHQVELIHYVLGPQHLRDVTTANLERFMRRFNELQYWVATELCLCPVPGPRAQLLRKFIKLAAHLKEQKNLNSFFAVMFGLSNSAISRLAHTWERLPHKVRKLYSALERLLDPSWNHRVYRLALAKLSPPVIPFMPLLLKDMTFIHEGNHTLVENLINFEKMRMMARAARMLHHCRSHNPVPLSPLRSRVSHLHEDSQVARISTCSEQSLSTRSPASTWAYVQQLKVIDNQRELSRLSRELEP
Sequence of Cytochrome P450 2D6 (Homo sapiens) (P10635 whole entry, looked up): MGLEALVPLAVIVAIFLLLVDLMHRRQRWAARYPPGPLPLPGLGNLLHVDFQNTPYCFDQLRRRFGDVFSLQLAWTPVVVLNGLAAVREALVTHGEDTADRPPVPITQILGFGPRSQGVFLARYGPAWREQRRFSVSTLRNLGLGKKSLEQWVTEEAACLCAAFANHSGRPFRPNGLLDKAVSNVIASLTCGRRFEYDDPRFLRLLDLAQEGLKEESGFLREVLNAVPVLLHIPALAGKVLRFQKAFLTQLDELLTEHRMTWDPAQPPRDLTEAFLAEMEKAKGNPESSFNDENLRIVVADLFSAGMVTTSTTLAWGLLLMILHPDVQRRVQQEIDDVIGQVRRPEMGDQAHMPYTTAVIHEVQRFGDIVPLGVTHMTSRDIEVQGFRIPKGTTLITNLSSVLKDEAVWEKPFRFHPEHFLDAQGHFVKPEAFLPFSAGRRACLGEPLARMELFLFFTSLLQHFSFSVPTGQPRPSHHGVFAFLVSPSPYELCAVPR
Sequence of Cytochrome P450 2C9 (Homo sapiens) (P11712 whole entry, looked up): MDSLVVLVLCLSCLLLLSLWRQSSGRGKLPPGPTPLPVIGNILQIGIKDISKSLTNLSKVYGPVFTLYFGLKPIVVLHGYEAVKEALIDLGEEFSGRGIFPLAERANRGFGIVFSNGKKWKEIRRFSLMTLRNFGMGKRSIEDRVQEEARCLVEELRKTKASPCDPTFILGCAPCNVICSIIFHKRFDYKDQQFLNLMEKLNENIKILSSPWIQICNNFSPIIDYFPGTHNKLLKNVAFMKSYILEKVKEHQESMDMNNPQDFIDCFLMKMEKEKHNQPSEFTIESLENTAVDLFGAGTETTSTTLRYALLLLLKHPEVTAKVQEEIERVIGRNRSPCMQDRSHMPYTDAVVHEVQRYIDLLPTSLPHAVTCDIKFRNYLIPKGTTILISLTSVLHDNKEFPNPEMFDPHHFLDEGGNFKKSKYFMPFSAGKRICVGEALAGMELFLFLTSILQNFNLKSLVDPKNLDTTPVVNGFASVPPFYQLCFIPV
Sequence of N-terminal Xaa-Pro-Lys N-methyltransferase 1 (Homo sapiens) (Q9BV86 whole entry, looked up): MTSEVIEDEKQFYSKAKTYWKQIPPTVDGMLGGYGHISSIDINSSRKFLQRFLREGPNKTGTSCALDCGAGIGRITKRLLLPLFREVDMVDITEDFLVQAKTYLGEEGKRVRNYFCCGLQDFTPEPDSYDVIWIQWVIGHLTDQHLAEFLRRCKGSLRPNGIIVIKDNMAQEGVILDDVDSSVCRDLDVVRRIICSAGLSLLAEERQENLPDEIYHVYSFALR

Turning to `O=C1NC(=O)[C@@]2(CCOc3ccc(F)cc32)N1`, the Potency entry (in [1]; in assay [2]; with Papain (Carica papaya); in [3]; in assay [4]) was “inactive” each time.

On to `O=C1NS(=O)(=O)c2ccccc21`, for which the Potency result in assay [1] and in [2] was “inactive” throughout.

`O=C(O)[C@@H]1CSCN1`: the Potency result in assay [1], in [2], in [3] and in assay [4] was “inactive” each time. The result in assay [5] was inactive.

Consider `CN(C)CCN(Cc1ccccc1)c1ccccn1`, for which the Potency in assay [1] was 0.174 µM (active). The Potency result in [2] was “inactive”.

Take `CN(C)CC[C@@H](c1ccc(Cl)cc1)c1ccccn1`: the Potency in assay [1] was 9.52 µM (active). Further, the Potency result (in assay [2]; in the assay with Papain (Carica papaya); in assay [3]; in [4]) was “inactive” each time.

In the case of `CC(CN(C)C)CN1c2ccccc2CCc2ccccc21` (configuration not stated), the Potency in assay [1] was 2.88 µM (active). For the same compound, the Potency entry (in [2]; with Papain (Carica papaya)) was “inactive” in each case.

In the case of `OCC(O)CN1CCN(c2ccccc2)CC1` (configuration not stated), the Potency entry in [1], in assay [2], in assay [3] and in [4] was “inactive” throughout. Further, the compound was called inactive in assay [5].

As to `Cc1cc(CC(=O)O)n(C)c1C(=O)c1ccc(Cl)cc1`, the Potency result in [1] and in assay [2] was “inactive” in each case.

Turning to `Cc1c(O)cccc1C(=O)N[C@@H](CSc1ccccc1)[C@H](O)CN1C[C@H]2CCCC[C@H]2C[C@H]1C(=O)NC(C)(C)C`, the results for the Potency in [1], in assay [2] and in assay [3] were 3.47 µM (active), 15.5 µM (active) and 15 µM (active), respectively. In the assay with Papain (Carica papaya), the Potency entry is “inactive”.

For the compound `c1ccc2c(CC3=NCCN3)cccc2c1`, the Potency in [1] was 15.5 µM (active). In addition, in assay [5], the result was inactive. Besides, the Potency result in assay [2] and in assay [3] was “inactive” each time.

For `COc1ccc(S(=O)(=O)Nc2nnc(CC(C)C)s2)cc1`, the Potency result in assay [1], in assay [3] and in assay [4] was “inactive” throughout. The Potency in [2] is 21.9 µM (active).

In the case of `[O-][n+]1cccc(CO)c1`, the Potency result in assay [1], in assay [2], in assay [3] and in assay [4] was “inactive” in each case.

On to `CNC(=O)Oc1ccc2c(c1)[C@]1(C)CCN(C)[C@@H]1N2C`, for which the Potency in assay [1] is 0.977 µM (active). Also, the Potency entry (in [2]; with Papain (Carica papaya); in assay [3]; in assay [6]; in [7]; in assay [8]) was “inactive” in each case.

Regarding `O=S(=O)(O)c1cc(I)c(O)c2ncccc12`, the Potency result in assay [1], in assay [2] and in assay [3] was “inactive” throughout.

For the compound `Cn1c(=O)c2c(ncn2CC2OCCO2)n(C)c1=O`, the Potency entry in assay [1], in assay [2] and in assay [3] was “inactive” in each case.

Consider `C[C@@H]1CN(c2c(F)c(F)c3c(=O)c(C(=O)O)cn(C4CC4)c3c2F)C[C@H](C)N1`, for which the Potency result in assay [1], in assay [2] and in assay [3] was “inactive” throughout.

As for `CCOC(=O)[C@H](CCc1ccccc1)N[C@@H](C)C(=O)N1C(=O)N(C)C[C@H]1C(=O)O`, the Potency entry in [1], in [2] and in assay [3] was “inactive” throughout.

In the case of `OCC(CO)N[C@H]1C[C@](O)(CO)[C@@H](O)[C@H](O)[C@H]1O`, the Potency result in assay [1], in assay [2] and in assay [3] was “inactive” in each case.

Turning to `CCCCCCCCCCCCCCCCCCOCC(O)CO` (configuration not stated), the Potency result in [1], in assay [2] and in assay [3] was “inactive” each time.

Turning to `O=c1cc(CO)occ1O`, the Potency result in [1], in [2] and in assay [3] was “inactive” throughout.

Regarding `CCCOC(=O)c1ccccc1`, the Potency entry in assay [1], in assay [2] and in [3] was “inactive” throughout.

With `CC(=O)Oc1ccc(C2(c3ccc(OC(C)=O)cc3)C(=O)Nc3ccccc32)cc1`, the Potency entry in assay [1] and in assay [3] was “inactive” in each case. In assay [2], the Potency is 5.49 µM (active).

Take `O=c1cc[nH]c(=O)[nH]1`: the Potency result in [1], in [2] and in assay [3] was “inactive” in each case.

On to `COc1ccc2[nH]c(S(=O)Cc3ncc(C)c(OC)c3C)nc2n1` (configuration not stated), for which the Potency entry in assay [1], in [3] and in assay [4] was “inactive” throughout. Further, the Potency is 10.7 µM (active) in assay [2] and 35.5 µM (active) in assay [9].

With `C#CCN(C)Cc1ccccc1`, the Potency entry (in assay [1]; in assay [2]; with Papain (Carica papaya); in [3]; in assay [4]) was “inactive” in each case.

With `O=C(CCCN1CCN(c2ccccn2)CC1)c1ccc(F)cc1`, the Potency in assay [1] was 15.5 µM (active); in assay [2], 12.3 µM (active). For the same compound, in assay [3], the Potency result was “inactive”.

Regarding `CC(C)C(=O)c1c(C(C)C)nn2ccccc12`, the Potency entry (in assay [1]; in [2]; with Papain (Carica papaya); in [3]; in assay [4]) was “inactive” throughout.

Take `O=C(O)Cc1sc(-c2ccccc2)nc1-c1ccc(Cl)cc1`: the Potency result in [1] and in assay [3] was “inactive” each time. Besides, the Potency in assay [2] is 4.9 µM (active).

In the case of `Cc1cc(O)cc2c1O[C@](C)(CCC[C@H](C)CCC[C@H](C)CCCC(C)C)CC2`, the Potency result in assay [1], in assay [2], in [3] and in [4] was “inactive” in each case.

In the case of `CCN(CC)CCCC(C)Nc1c2ccc(Cl)cc2nc2ccc(OC)cc12` (configuration not stated), the Potency is 0.0776 µM (active) in [1], 17.8 µM (active) with Papain (Carica papaya), 7.42 µM (active) in assay [3] and 5.25 µM (active) in assay [4]. Also, the Potency result in [2], in assay [6] and in [7] was “inactive” in each case.

As to `CCCCC/C(C=O)=C\c1ccccc1`, the Potency result in [1], in [2] and in [3] was “inactive” throughout.

In the case of `CCC(=O)c1ccc(O)cc1`, the Potency entry in [1], in assay [2] and in assay [3] was “inactive” in each case.

For the compound `COc1cc(C(=O)N2CCOCC2)cc(OC)c1OC`, the Potency entry in assay [1], in assay [2] and in assay [3] was “inactive” throughout.

In the case of `C[C@]12CC[C@@H]3c4ccc(O)cc4CC[C@H]3[C@@H]1CC[C@@H]2OC(=O)CCC1CCCC1`, the Potency entry in assay [1] and in assay [3] was “inactive” in each case. In addition, in assay [2], the Potency is 19 µM (active).

Turning to `CCCCc1ncc(/C=C(\Cc2cccs2)C(=O)O)n1Cc1ccc(C(=O)O)cc1`, the Potency entry (in assay [1]; in [2]; with Papain (Carica papaya); in assay [3]; in assay [4]) was “inactive” each time.

With `CCOc1ccc2ccccc2c1C(=O)N[C@@H]1C(=O)N2[C@@H]1SC(C)(C)[C@@H]2C(=O)O`, the Potency entry in [1], in assay [2], in assay [3] and in assay [4] was “inactive” throughout.

In the case of `O=C(O)[C@H](O)c1ccccc1`, the Potency entry in [1], in assay [2] and in assay [3] was “inactive” each time.

With `Cc1ccc(C(C)C)cc2c(C)ccc1-2`, the Potency entry in [1], in assay [2] and in assay [3] was “inactive” in each case.

For the compound `O=Cc1ccccc1C=O`, the Potency entry in assay [1], in assay [2] and in assay [3] was “inactive” each time.

In the case of `Cn1cc[nH]c1=S`, the Potency result in assay [1], in assay [2] and in assay [3] was “inactive” throughout.
